Inconclusive results are not listed. The source made the active and inactive calls. How the source made its calls: active means hit-call score of the fitted dose curve at least 0.9, where 1 is the maximum; inconclusive means response in the unintended direction; inactive means score below 0.9.
Legend:
[1] = biological target: Cellular tumor antigen p53 (Homo sapiens) (UniProt P04637); assay: TOX21_p53_BLA_p2_ratio: Tox21 HCT-116 p53 Agonism Beta-lactamase Assay, Ratio, Phase 2 (AID 2283592)
In short: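 HCT-116 cells with p53-responsive beta-lactamase reporter, 4000 cells/well, preincubated 5 h, then compound in DMSO (217-fold dilution) for 16 h at 37C. CCF4-AM substrate 2 h at room temperature; 460/530 nm emission ratio fitted upward versus DMSO.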

[2] = biological target: Cellular tumor antigen p53 (Homo sapiens) (UniProt P04637); assay: TOX21_p53_BLA_p5_ratio: Tox21 HCT-116 p53 Agonism Beta-lactamase Assay, Ratio, Phase 5 (AID 2283599)
In short: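 HCT-116 cells carrying a p53-inducible beta-lactamase reporter were seeded at 4000 cells/well and dosed after 5 h with compound in DMSO (217-fold dilution). After 16 h at 37C, CCF4-AM substrate was added for 2 h, and the 460/530 nm emission ratio was scored as gain-of-signal versus DMSO.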

[3] = TOX21_p53_BLA_p5_viability: Viability Assessment in the Tox21 HCT-116 p53 Agonism Beta-lactamase Assay, Phase 5 (AID 2283600)
In short: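 HCT-116 p53 beta-lactamase reporter cells, 4000/well, were exposed to compound (pin transfer, 217-fold dilution) for 16 hours at 37C. Cellular ATP was read by CellTiter-Glo luminescence after 30 min at room temperature.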

[4] = TOX21_p53_BLA_p4_viability: Viability Assessment in the Tox21 HCT-116 p53 Agonism Beta-lactamase Assay, Phase 4 (AID 2283597);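 further: hits lower the luminescence signal meaning cytotoxicity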
In short: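 HCT-116 p53-bla cells, 4000/well, dosed after 5 h attachment and incubated 16 h at 37 °C, 5% CO2. Viability from CellTiter-Glo ATP luminescence after 30 min at room temperature, taken after the beta-lactamase read; loss of signal indicates cytotoxicity.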

[5] = biological target: Cellular tumor antigen p53 (Homo sapiens) (UniProt P04637); assay: TOX21_p53_BLA_p4_ratio: Tox21 HCT-116 p53 Agonism Beta-lactamase Assay, Ratio, Phase 4 (AID 2283601)
In short: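 HCT116 cells carrying an inducible beta-lactamase reporter were plated at 4000 cells/well, rested 5 h, then exposed to compounds in DMSO (217-fold dilution) for 16 h at 37C. CCF4-AM substrate was loaded 2 h at room temperature; 460/530 nm emission ratio scored gain-of-signal versus DMSO.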

Measured: outcome

Chain of Cellular tumor antigen p53 (Homo sapiens) (P04637 whole entry, looked up): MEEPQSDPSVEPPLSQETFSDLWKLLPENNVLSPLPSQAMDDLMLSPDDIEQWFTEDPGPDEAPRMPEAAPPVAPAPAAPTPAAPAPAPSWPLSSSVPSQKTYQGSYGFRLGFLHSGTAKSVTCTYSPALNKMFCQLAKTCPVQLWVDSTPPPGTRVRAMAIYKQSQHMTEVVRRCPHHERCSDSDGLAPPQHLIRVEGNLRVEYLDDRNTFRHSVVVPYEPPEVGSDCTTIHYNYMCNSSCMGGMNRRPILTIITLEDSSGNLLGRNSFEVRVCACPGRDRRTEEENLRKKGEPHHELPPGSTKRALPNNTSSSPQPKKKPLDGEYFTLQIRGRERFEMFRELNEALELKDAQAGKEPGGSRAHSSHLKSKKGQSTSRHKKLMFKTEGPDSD

C1COCCO1
inactive: [1] | [2] | [3]

CCN(CC)CCNC(=O)COc1ccc(OC)cc1
inactive: [1] | [4] | [3] | [5]

O=C1NCCN1CCO
inactive: [1] | [2] | [3] | [5]

CC/C=C(\C(=O)N[C@@H]1C(=O)N2C(C(=O)OCOC(=O)C(C)(C)C)=C(COC(N)=O)CS[C@H]12)c1csc(N)n1
inactive: [1] | [4] | [3] | [5]

NC(Cc1ccccc1)C(=O)O (stereo not given)
inactive: [1] | [4] | [5]

CCCCCCCCCCCCCCCCBr
inactive: [1] | [2]

O=C1NC(=O)[C@H]2[C@@H]1[C@@H]1C=C[C@H]2C1
inactive: [1] | [2] | [3] | [5]

CO[C@@]1(NC(=O)C(C(=O)O)c2ccc(O)cc2)C(=O)N2C(C(=O)O)=C(CSc3nnnn3C)CO[C@@H]21 (stereo not given in full)
inactive: [1] | [2] | [3] | [5]

CCC(CO)(CO)[N+](=O)[O-]
inactive: [1] | [4] | [3]

CCCCCCCCCCCCCCBr
inactive: [1] | [4] | [3] | [5]

NC(=O)c1cn(Cc2c(F)cccc2F)nn1
inactive: [1] | [3]

NC[C@H]1O[C@H](O[C@H]2[C@H](O[C@@H]3O[C@H](CO)[C@@H](O)[C@H]3O)C(O)[C@H](N)C[C@@H]2N)[C@H](N)[C@@H](O)[C@@H]1O (stereo not given in full)
inactive: [1] | [2] | [5]

N[C@@H](CS)C(=O)O
inactive: [1] | [3] | [5]

COC(=O)NCCC[Si](OC)(OC)OC
inactive: [1] | [3]

CN(C)C=Nc1c(I)cc(I)c(CCC(=O)O)c1I
inactive: [1] | [3]

C=CC(=O)OCCOCCOCCOCCOC(=O)C=C
inactive: [1] | [2] | [5]

CCCC(=O)C(=O)O
inactive: [1] | [2] | [3] | [5]

Cc1ccc2cccnc2c1
inactive: [1] | [2] | [3] | [5]

Cc1nc2ccc(Cl)cc2[nH]1
inactive: [1] | [2] | [5]

O=C(O)c1cc2cc(Cc3cccnc3)ccc2o1
inactive: [1] | [3] | [5]

CCOC(=O)[C@H](CCc1ccccc1)N[C@@H](C)C(=O)N1CC2(C[C@H]1C(=O)O)SCCS2
inactive: [1] | [2] | [5]

C=C(C)C(=O)OC1CC(C)CC(C)(C)C1 (stereo not given)
inactive: [1] | [2] | [5]

O=C(O)c1ccc(O)cc1O
inactive: [1] | [2] | [5]

Cc1cccc(C(=O)O)c1[N+](=O)[O-]
inactive: [1] | [2] | [5]

C=C(C)C(=O)NCCC[N+](C)(C)C
inactive: [1] | [2] | [3] | [5]
